Dicer inh: inhibitors of human Dicer processing of pre-microRNA; z-score at 25 µM; 47,000 tested, 6% active; Q9UPY3; cat-ELCCA pre-miR-21 Dicer processing, chemiluminescence; active compounds read high; in the data active = z-score above about 3, passing the limit was not always enough;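 note: plate controls were vehicle for no effect and no enzyme for full effect; higher signal means more uncleaved substrate so more Dicer inhibition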
An asterisk follows results filed as active. Only a selection was taken, and hits are over-represented in it overall.

SMILES	Dicer inh
Cc1sc2ncnc(SCC(=O)OCC(C)C)c2c1C	-0.2
O=[N+]([O-])c1ccsc1Sc1ccc(C(F)(F)F)cn1	-0.18
CCCCNC1=CC(=O)CC(C)(C)C1	1.84
S=C(NN=C1CCCC1)NC1CC2CCC1C2 (stereo not given)	-0.5
COC(=O)C(=C(C)C)c1ccc(N(C)C)cc1	1.03
O=C(O)CCC(=O)Nc1sc2c(c1C(=O)Nc1ccccc1)CCC2	2.25
COc1cc(C)c(S(=O)(=O)N2CCN(Cc3ccc4c(c3)OCO4)CC2)cc1C	0.76
COc1ccc(C2Nc3ccc4ncccc4c3C3=C2C(=O)CC(C)(C)C3)cc1 (stereo not given)	1.7
CC(O)c1nc2ccccc2n1CC(=O)N(c1ccccc1)C(C)C (stereo not given)	0.62
Cc1ccc2nc(NC(=O)c3ccc([N+](=O)[O-])cc3)[nH]c(=O)c2c1	0.06
COc1ccccc1N1CCN(S(=O)(=O)c2cccc3ccccc23)CC1	3.33*
O=C(Nc1ccc(OC(F)(F)F)cc1)NC1CCN(Cc2c(F)cccc2Cl)CC1	0.62
CSc1nnc(Sc2c([N+](=O)[O-])nc(C)n2Cc2ccccc2)s1	-0.12
Brc1cccc(CN2CCN(Cc3ccncc3)CC2)c1	2.78
Cc1sc(NC(=O)CN(Cc2ccccc2)Cc2ccccc2)c(C#N)c1C	1.4
COc1cccc(N2CCc3c(C)nc4ccc(Cl)cc4c32)c1	1.63
CSc1ccc(C)c(NC(=O)N(Cc2ccccc2)C(=O)CC#N)c1	-0.28
Cc1cc2n(n1)C(c1ccccc1O)Nc1c(C)cccc1-2 (stereo not given)	5.17*
Cn1nccc1C(=O)Nc1ccc(Cl)cc1	-1.77
CCCCCCCNC(=O)c1cc([N+](=O)[O-])cc2c1-c1ccc([N+](=O)[O-])cc1C2=O	0.72
CNC(=O)NNC(=O)c1ccc(C(C)(C)C)cc1	-2.39
CC1=C(C(=O)OC(C)C)C(c2ccc(O)cc2)n2c(nc3ccccc32)N1 (stereo not given)	0.06
CC(=O)OCC(=O)c1ccc(C(F)(F)F)cc1	1.17
COc1ccc2c(c1)CCC/C2=N\NC(N)=O	-0.27
CC(=O)C1C(=O)c2cccc([N+](=O)[O-])c2C1=O (stereo not given)	-1.24
SMILES	Dicer inh
CCCn1c(C)cc(C)c(C#N)c1=O	0.64
c1ccc2c(c1)N1CC3(CCCCC3)CNC1C21OCCO1 (stereo not given)	-4.91
COc1ccc(OCc2nnc(NC(=O)Nc3ccccc3F)s2)cc1	2.06
C=CCc1nc(C)c(CC(=C)C)c(=O)[nH]1	0.74
COC(=O)C1=C(C)NC2=C(C(=O)c3ccccc32)C1c1cccs1 (stereo not given)	-6.28
Cc1ccc(C(C)C)c(OCc2nc3ccccc3n2C)c1	0.86
COC(=O)CS(=O)(=O)c1ccc(C(F)(F)F)cn1	3.35*
O=C1/C(=C\c2ccc(F)cc2)N=C(c2ccccc2)N1Cc1ccc(F)cc1	-0.65
COc1ccc(Br)c(C(=O)CC#N)c1	1.1
CS(=O)(=O)c1ccc2nc(N)sc2c1	2.45
CCSCCOC(=O)C1=C(C)NC2=C(C(=O)CC(c3ccccc3)C2)C1c1ccc(F)cc1 (stereo not given)	-0.88
CCOC(=O)c1c(C)nn(-c2ccc(C(F)(F)F)cc2)c1C	-0.88
CSc1sc(NC(=O)Nc2cccc(C(F)(F)F)c2)cc1S(=O)(=O)C(C)C	3.32*
O=C(Nc1c(-c2ccccc2)nc2ccccn12)c1ccco1	4.89*
Cc1ccc(S(=O)(=O)NC(=O)Nc2ccc(NC(=O)c3ccccc3O)cc2)cc1	1.42
O=S(=O)(c1ccc(Cl)cc1)N1CCN(c2cccc(Cl)c2)CC1	3.09*
Cc1ccc(-c2nnc3c4ccccc4c(C)nn23)cc1S(=O)(=O)N1CCCCC1	1.37
O=C1c2ccccc2C(=O)C1C(c1ccccc1)C1C(=O)c2ccccc2C1=O	-2.64
CC1Cc2cc(/C(O)=C3/C(=O)C(=O)N(CC4CCCO4)C34C(=O)N(C)c3ccccc34)ccc2O1 (stereo not given)	1.46
Cc1ccc(S(=O)(=O)Nc2cc(Cl)c3oc4c(c3c2)C(=O)CCC4)c(C)c1	3.13*
Cc1nn(C(=O)Nc2ccccc2)c(C)c1Cc1csc2ccc(Cl)cc12	-0.73
Cc1ccc(N2C(=O)CC(SCC(=O)Nc3cc(C(F)(F)F)cc(C(F)(F)F)c3)C2=O)cc1[N+](=O)[O-] (stereo not given)	-0.25
Cc1ccc2nc(C)cc(N3CCOCC3)c2c1	4.42*
CC(C)(C)c1ccc(NC(=O)Nc2sccc2-n2cccc2)cc1	6.39*
COC(=O)C(C)SCC(=O)Nc1c(C)cccc1C (stereo not given)	0.14
SMILES	Dicer inh
CC1(C)C2CCC(C2)C1(C)NC(=S)NCC1CCCO1 (stereo not given)	1.54
CC(C)CNC(=O)C1CC(c2ccccc2)=NO1 (stereo not given)	3.61*
Cc1csc2ncnc(N3CCN(C(=S)NCC4CC4)CC3)c12	0.99
N/C(=N\S(=O)(=O)c1cc(C(F)(F)F)cc(C(F)(F)F)c1)c1ccccc1	0.93
Clc1ccc(Cc2cn3cc(-c4ccccc4)nc3s2)cc1	-0.5
COc1ccc(CNCc2ccc3c(c2)OCO3)cc1	0.97
NNC(=S)Nc1cccc(Cl)c1	2.86
CC(C)OC(=O)c1cccc(C(=O)O)n1	1.61
CNS(=O)(=O)c1ccc(C)c(-c2nnc3c4ccccc4c(C)nn23)c1	4.45*
Clc1ccc(-c2csc(Cc3ccccc3)n2)cc1	-0.8
COC(=O)c1ccc(CN2C(=O)C(=O)c3ccccc32)cc1	1.23
Cc1ccc(C)n1-c1ccc(N)cc1	-3.97
CCOC(=O)c1sc2sc(C(=O)OCC)c(-c3ccco3)c2c1N	-2.11
Cc1cc(Cl)ccc1Nc1nnc(-c2ccccc2Cl)s1	-1.46
CC(C)(C)OC(=O)NCCN=Cc1ccc(O)cc1	-1.38
CN(C)c1c(F)cc(/C(N)=N/O)cc1F	0.46
CCOc1ccc(/C(O)=C2\C(=O)C(=O)N(c3nccs3)C2c2cccc(Br)c2)cc1 (stereo not given)	1.81
CC(C)(C)c1ccc(N2C(=O)CC(C/C=C/c3ccccc3)C2=O)cc1 (stereo not given)	4.65*
O=C(OCCS(=O)(=O)c1ccc(Cl)cn1)c1cccc(Cl)c1	-0.34
O=S(=O)(Nc1ccc2c(c1)OCCO2)c1ccc(-c2ccccn2)s1	-0.04
Cc1ccnc(NC(c2cccc(F)c2)c2ccc3cccnc3c2O)c1 (stereo not given)	10.9*
COC(=O)c1sc(N(C)C)c(C#N)c1-c1ccccc1	-0.43
CN(C)CCN1C(=O)C(=O)/C(=C(\O)c2ccc(F)cc2)C12C(=O)N(C)c1ccccc12 (stereo not given)	2.69
CC(=O)Nc1nc2ccc(NC(=O)c3c([N+](=O)[O-])cnn3C)cc2s1	1.08
CCOC(=O)N/N=C(\C)c1ccccc1-c1ccccc1/C(C)=N/NC(=O)OCC	-0.53
SMILES	Dicer inh
CN(C)c1ccc(C2Nc3ccccc3O2)c(Cl)c1 (stereo not given)	-0.77
O=C1c2ccccc2-c2c1c1ccccc1c(=O)n2Cc1ccc2c(c1)OCO2	3.14*
CS(=O)(=NS(=O)(=O)c1ccccc1C(F)(F)F)c1ccc(Cl)cc1 (stereo not given)	-0.05
O=C(Nc1ccc(F)cc1F)c1nccnc1Oc1cccc(C(F)(F)F)c1	43
COc1ccc(/C(O)=C2\C(=O)C(=O)N(CCCn3ccnc3)C2c2ccccc2F)cc1 (stereo not given)	0.61
CC1(C)CC(NCC(=O)N2c3ccccc3Sc3ccc(Cl)cc32)CC(C)(C)N1	3.28*
Cc1c2c(=O)n(-c3nc4ccccc4s3)[nH]c2cc(=O)n1Cc1ccc(C(=O)O)cc1	27.1*
CCOC(=O)C(C)c1nc2ccccc2[nH]c1=O (stereo not given)	2.99
